Pf growth 48h = P. falciparum growth inhibition at 48 hours (one generation); Potency, µM (top dose mostly 28.7 µM), without a hit: at the highest dose activity change, negative = inhibition, hits mostly inhibitors; P. falciparum luciferase growth in erythrocytes, 48 h; 5.9% of 310,000 active; further: on the % scale 0 is the no-effect control and ±100 the full control effect
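First compound was added to culture medium, then infected red cells at 0.1% parasitemia and 2% hematocrit (final). After incubation at 37 C under 5% CO2, luciferase detection reagent was dispensed and light output recorded.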
Pf growth 96h = P. falciparum growth inhibition at 96 hours; P. falciparum luciferase reporter growth, 96 h; Potency, µM (series often up to 28.7 µM), for inactives: at the highest dose activity change, negative = inhibition, usual class: inhibitors; 6.9% of 320,000 active; further: on the % scale 0 is the no-effect control and ±100 the full control effect
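Delayed-death screen, second-generation endpoint: infected erythrocytes, 2% hematocrit, 0.05% parasitemia final; 96 hours at 37 C, 5% CO2; luciferase detection reagent; luminescence decrease equals reduced growth.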
SARS PLpro yeast = inhibitors of SARS-CoV papain-like protease in yeast | S. cerevisiae expressing SARS-CoV PLpro, growth rescue | Potency, µM (titrated, usually from 32.9 µM), for the others: top-dose activity, positive = growth rescue, hits mostly activators | 0.19% of 330,000 active; calls by dose curve; further: 0% is about no effect; nearly all actives have a fitted effect of over 55% in size
AMA1-RON2 inh = inhibitors of Plasmodium falciparum AMA1-RON2 interaction; 0.2% of 360,000 active; AID 720542; Potency, µM (top dose mostly 58.2 µM), inactives show at the top dose activity change, negative = inhibition, hits mostly inhibitors; AlphaScreen AMA1-biotinylated RON2 peptide binding;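 further: 0% = vehicle wells and -100% = peptide control; nearly all actives have a fitted effect of over 45% in size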
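AMA1 (3D7) with his tag at 25 nM final met compounds first, then biotinylated RON2 peptide at 25 nM; detection used donor plus acceptor beads, 10 µg/mL apiece, read by AlphaScreen after 30 min at room temperature.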
An asterisk follows results filed as active; ? = inconclusive; / = no result shown; [ ] = another dose, or the depositor's remark. Sampled rows, rich in hits. Any-hit rate of the full collection: about 9.4%. Unless noted, the call rests on the fitted dose curve; in most records, active means well fitted curve in the direction sought with a large enough effect; inconclusive means small, poorly fitted or top-dose-only effect, or another doubt; inactive means no such curve, though single readings can be large; an effect the other way counts as inactive or inconclusive. Potency means the concentration at half of the fitted maximal effect.

SMILES | Pf growth 48h | Pf growth 96h | SARS PLpro yeast | AMA1-RON2 inh
O=C(Cn1c(NCCCO)nc2ccccc21)c1ccc(Cl)cc1Cl | 1.65µM* | 9.28µM* | -0.4% | -0.3%
CCC(=O)Nc1ccc(-c2nnc(-c3ccccc3)o2)cc1 | 261.8% | 51.1% | 2.0% | 4.9%
O=C(NNC(=S)NC1CCCCC1)c1ccccc1Br | 13.1µM* | ? | 1.9% | 95.9%
COC(=O)C1=C(c2ccc(OC)c(OC)c2)C[C@@H]2CC[C@H]1N2C(=O)NCCc1ccccc1 | ? | -8.5% | 0.2% | -3.2%
CCN(CC)CCNC(=S)Nc1ccc2nc(N3CCN(CC)CC3)cc(C)c2c1 | 11.7µM* | -15.7% | 1.2% | -1.8%
CCOC(=O)C1CCN(c2c(Nc3ccc4c(c3)OCCO4)c(=O)c2=O)CC1 | 50.3% | -24.8% | 12.6% | 0.1%
O=C(c1cccc(Cl)c1)N1CCCC(C(=O)N2CCCCCC2)C1 (centres undefined) | ? | 12.6% | 0.4% | -11.3%
CCc1nc2ccc(C(=O)Nc3nnc(C)s3)cc2nc1CC | -17.6% | 39.4% | 1.7% | 8.7%
CCN1C(=O)[C@@H]2[C@@H](c3ccc(-c4ccc(Cl)c(Cl)c4)c(OC)c3)N3CCCC[C@@]3(C(=O)OC)[C@@H]2C1=O | 2.62µM* | ? | -10.4% | -3.8%
Cc1nc(-c2ccc(F)cc2)c(CC(=O)N(C)CC(=O)Nc2ccc(Cl)c(C(F)(F)F)c2)s1 | / | / | / | 23.9%
CCC(Sc1nc(C)cc(=O)[nH]1)C(=O)Nc1sc2c(c1C#N)CCCC2 (centres undefined) | 13.1% | ? | 9.7% | -0.3%
FC(F)(F)c1cc(CCN2CCNC[C@@H]2CC2CCCCC2)cc(C(F)(F)F)c1 | / | / | 4.9% | 0.0%
N#C/C(=C\C1CC=CCC1)c1nc2ccccc2[nH]1 (centres undefined) | 8.28µM* | / | -19.8% | 63.2%
Cc1cc(-c2ccc(C)c(S(=O)(=O)NCCCN3CCN(c4ccccc4)CC3)c2)on1 | ? | ? | -2.7% | -16.7%
CCn1cc(/C=N\NC(=O)c2cc(-c3ccccc3OC)nc3ccccc23)c(C)n1 | 1.65µM* | 1.85µM* | 7.4% | 5.5%
CCc1cccc(NC(=O)Cn2c3[n+](c4ccc(C(F)(F)F)cc42)CCCCC3)c1 | 4.65µM* | 1.04µM* | -13.1% | -8.5%
COC(=O)NNC(=O)CCCOc1ccc(Cl)cc1Cl | 0.8% | 37.8% | -0.1% | 2.5%
O=C(NCc1ccncc1)C1CCC(=O)N(CCc2ccc(Cl)cc2)C1 (centres undefined) | ? | 9.28µM* | 4.3% | -4.6%
CC(C)Cc1nnc(NC(=O)CCC(=O)N2CCC3(CC2)OCCO3)s1 | 64.0% | 94.3% | -1.5% | 11.5%
CC(C)(C)[C@@H]1C=C(C(=O)N2CCN(Cc3ccc4c(c3)OCO4)CC2)O[C@H](OCc2ccc(CO)cc2)C1 | 10.4µM* | 11.7µM* | -2.6% | -0.4%
COc1ccc(-c2cc(C(=O)N/N=C/c3sccc3C)c3ccccc3n2)c(OC)c1 | / | 11.7µM* | -3.4% | 0.2%
Cc1cc2cc(CNC(=O)c3ccc(S(=O)(=O)N4CCCC4)cc3)ccc2n1C | ? | 9.28µM* | 6.3% | -2.9%
Cc1ccccc1N1CC(O)(c2ccccc2)[N+]2=C1SCC2 (centres undefined) | 3.1% | -0.3% | 24.4% | 0.3%
Cc1nc2ncnn2c(C)c1CCC(=O)N1CCCCC1 | / | 89.3% | 2.1% | 1.3%
CN(C)S(=O)(=O)c1ccc(NC(=O)C2CC(=O)N(Cc3ccccc3Cl)C2)cc1 (centres undefined) | ? | ? | -4.4% | 30.3%
SMILES | Pf growth 48h | Pf growth 96h | SARS PLpro yeast | AMA1-RON2 inh
O=C(NNC(=O)c1ccccc1Br)c1ccncc1 | 24.1% | 10.4µM* | 2.2% | 3.8%
CC(C)Cn1c(N)c(C(=O)CSc2nnc(C3CC3)n2C2CC2)c(=O)n(C)c1=O | ? | 8.28µM* | -0.6% | -9.6%
CC(SCC(=O)Nc1ccccc1)c1nc2ccccc2c(=O)[nH]1 (centres undefined) | -26.2% | ? | 4.3% | -20.2%
N=c1c2c(n(Cc3ccccc3)c3c1CCC3)CCC2 | 0.415µM* | 0.131µM* | -4.4% | 3.6%
CN1C(=O)C(C)(C)c2cc(S(=O)(=O)N3CCN(c4cccc(Cl)c4)CC3)ccc21 | ? | 6.3% | -8.5% | -3.9%
Cc1ccc(CN2C3CCCC2CC(NC(=O)Nc2cccc(F)c2)C3)cc1 (centres undefined) | 1.85µM* | 21.3% | -0.6% | -7.4%
O=C(NCc1ccco1)c1ccc(S(=O)(=O)N2CCCCCC2)cc1 | 8.28µM* | 10.4µM* | -1.2% | 3.4%
CCOc1ccccc1N(CC(=O)NCCOC)C(=O)CCC(=O)Nc1ccccn1 | 16.5% | 33.9% | 1.6% | -8.5%
N#Cc1cc(-c2ccccc2)nc(NN)n1 | ? | 10.4µM* | -2.1% | 70.9%
COc1ccc(CCn2c3c(c(=O)[nH]c2=O)C(NC(=O)c2cccs2)(C(F)(F)F)C(=O)N3)cc1OC (centres undefined) | -6.4% | 44.6% | -4.9% | -1.8%
CC(C)Cn1c(N)c(C(=O)COC(=O)c2cc(C3CC3)nc3ccccc23)c(=O)n(C)c1=O | 5.22µM* | 11.7µM* | 1.4% | 8.4%
Cc1ccc(C(=O)NCc2ccco2)cc1S(=O)(=O)N1CCCCC1 | ? | 2.33µM* | -5.7% | -2.1%
O=c1cc(NCC2CCCO2)[nH]c(=O)n1-c1ccc(Cl)cc1 (centres undefined) | -3.7% | 6.1% | -14.3% | -4.5%
CN(Cc1ccco1)C(=O)c1ccc(N2CCCC2=O)cc1 | 34.5% | -19.4% | 0.2% | -11.6%
COc1ccc(-c2cc(C(=O)N/N=C/c3ccc(OC)c(COCC(F)(F)C(F)F)c3)c3ccccc3n2)c(OC)c1 | 1.47µM* | 6.57µM* | -2.7% | 4.7%
Cc1nn(-c2ccccc2)c2nc3c(cc12)C(=O)CCC3 | 2.3% | ? | 12.0% | 37.8%
CCC(=O)Nc1cccc(-c2nnc(-c3cccc(NC(=O)CC)c3)o2)c1 | 5.22µM* | 1.17µM* | -0.1% | -5.5%
COc1ccc(-c2cc(C(=O)N/N=C(\C)c3ccco3)c3ccccc3n2)c(OC)c1 | 9.28µM* | 13.1µM* | -3.5% | 78.0%
CN(C(=O)CSc1nc2ccc([N+](=O)[O-])cc2s1)C1CCS(=O)(=O)C1 (centres undefined) | ? | 9.28µM* | -0.9% | 4.0%
CCCc1ccc(C(C)NC(=S)NCc2ccc(F)cc2)cc1 (centres undefined) | ? | 11.7µM* | 4.6% | 12.3%
O=C(NCc1ccco1)c1ccc(COc2cc(Cl)ccc2Cl)cc1 | 5.22µM* | ? | -8.4% | -0.5%[11.6 µM]
CCOC(=O)c1cnc2ccccc2c1Nc1cccc(C(=O)O)c1 | 15.5% | 21.3% | 0.7% | 7.9%
CCc1ccc(NC(=O)CSc2nc(=O)n(CCN(C)C)c3c2CCCC3)cc1 | ? | ? | -2.8% | 7.1%
COc1cc(/C=N/NC(=O)c2cc(C3CC3)[nH]n2)ccc1O | 2.2% | 10.3% | 1.5% | -0.9%
CCOC(=O)Cn1c(S(=O)(=O)Cc2ccc(Cl)cc2)nc(-c2ccccc2)c1-c1ccccc1 | ? | 10.4µM* | -0.5% | -6.0%
CN(C)S(=O)(=O)c1ccc(NC(=O)N2CCN(c3cccc(C(F)(F)F)c3)CC2)cc1 | 11.7µM* | 11.7µM* | -3.9% | -20.0%
Clc1ccc(C2[C@H]3CN(CC4CCCCC4)[C@H](c4ccccc4)C34CC2(c2ccccc2)C4)cn1 (some centres undefined) | ? | ? | -1.7% | -22.6%
CC1(C)c2ssc(=S)c2-c2ccccc2N1C(=O)c1ccco1 | ? | 1.04µM* | -4.4% | -2.9%
O=[N+]([O-])c1nn(-c2ccc(Cl)cc2)n(O)c1=NCc1cccnc1 | -6.9% | -12.5% | -56.6% | -8.5%

Bioassay records from PubChem BioAssay.
